This note sets out measurements from PubChem BioAssay (NCI).

About 83,000 compounds went through this panel and 20% of them were active in at least one assay; those are over-represented in the sample as a whole.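 Compound tested at a single concentration for 48 hours in 96-well plates; a percent growth value below 10 was scored as active.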 Unmarked numbers belong to inactive results. Active and inactive are the calls of the source.

Holding throughout (assay): NCI-60 one-dose screen, 48 h (100 = growth as untreated, 0 = no growth, -100 = all killed)
What all share (conditions): 10 µM unless noted

Experiment [1] has as its system DU-145 prostate.
In experiment [2] the test system is K-562 leukemia.
Experiment [3] concerns MALME-3M melanoma.
In experiment [4] the test system is MDA-MB-231 breast.
For experiment [5], the system named is RXF 393 renal.
In experiment [6] the test system is SF-268 CNS.
The subject of experiment [7] is SF-295 CNS.
For experiment [8], the system named is SF-539 CNS.
Experiment [9] relates to UACC-257 melanoma.
Experiment [10] deals with M14 melanoma.
Experiment [11] has as its system HT29 colon.
In experiment [12] the test system is U251 CNS.
Experiment [13] has as its system PC-3 prostate.
Experiment [14] relates to SK-MEL-5 melanoma.
The test system of experiment [15] is UACC-62 melanoma.
For experiment [16], the system named is LOX IMVI melanoma.
Experiment [17] relates to SK-MEL-28 melanoma.
In experiment [18] the test system is SNB-75 CNS.
In experiment [19] the test system is SNB-19 CNS.
Experiment [20] concerns HCT-15 colon.

As to `CC1=C/C(=C(\c2cc(C)c(O)c(C(=O)O)c2)c2c(Cl)cccc2Cl)C=C(C(=O)O)C1=O`, the growth in experiment [1] was 118%; in [2] it was 114%; in experiment [3], 88.3%; in [4] it was 99.9%; in experiment [5] it was 120%; in [6], 104%. Further, the growth in [7] was 100%; in experiment [8], 100%; in [9], 106%; in [10], 97.4%; in experiment [11], 97.8%; in experiment [12], 104%. Besides, the growth in experiment [13] is 89%; in [14], 100%; in experiment [15], 94.9%; in [16], 95.7%; in [17], 116%.

On to `Cc1ccccc1-n1nnc(C(=O)Nc2nc3ccc(F)cc3s2)c1C`, for which the growth is 66.9% in [1]; 35.3% in experiment [2]; 50.6% in [3]; 82% in experiment [4]; 65.6% in [5]; 73% in experiment [6]. The growth is 60.5% in experiment [7]; 79.9% in experiment [8]; 55.7% in [9]; 49.3% in experiment [10]; 73.2% in experiment [11]; 64% in experiment [18]. The growth is 63.7% in experiment [19]; 76.8% in experiment [12]; 24.5% in experiment [14]; 59.2% in experiment [15]; 75% in [16]; 57.3% in experiment [17].

`COc1ccc2[nH]c(C(=O)N3CCN(C(=O)OCc4ccc5c(Br)cc(Br)c(O)c5n4)CC3)cc2c1`: the growth in experiment [1] was -97.8% (active); in [2], 2.19% (active); in experiment [3], -95.3% (active); in experiment [4] it was -84.6% (active); in experiment [5], -87.9% (active); in experiment [6], -80.2% (active). Further, the growth in experiment [7] is -87.8% (active); in experiment [8], -99.8% (active); in [9], -59.1% (active); in experiment [10], -77.9% (active); in experiment [11], -68.5% (active); in [18], -98.5% (active). For the same compound, the growth in [12] was -95.7% (active); in experiment [13], -87.9% (active); in experiment [14], -99% (active); in experiment [15], -95.5% (active); in experiment [16], -91.2% (active); in experiment [17], -98.1% (active).

For `Cc1cnc([C@]23CC[C@@H](C)[C@H](C)[C@H]2C2=CC[C@@H]4[C@@]5(C)Cc6c([nH]c7ccccc67)C(C)(C)[C@@H]5CC[C@@]4(C)[C@]2(C)CC3)o1`, the growth in experiment [1] was 69.9% [100 µM]; in experiment [2] it was 38.3% [100 µM]; in experiment [3], 59.1% [100 µM]; in [4], 38.3% [100 µM]; in experiment [5] it was 101% [100 µM]; in experiment [6], 36.1% [100 µM]. In addition, the growth in experiment [7] was 31.7% [100 µM]; in experiment [8], 6.53% [100 µM] (active); in experiment [9], 61.5% [100 µM]; in experiment [10] it was 28.4% [100 µM]; in [11], 25.7% [100 µM]; in experiment [18], 62.4% [100 µM]. The growth was 35.6% [100 µM] in [19]; 41.7% [100 µM] in experiment [12]; 55.4% [100 µM] in experiment [13]; 29% [100 µM] in experiment [14]; 24.4% [100 µM] in experiment [15]; 17.3% [100 µM] in [16]. Moreover, in [17], the growth is 20.3% [100 µM].

As for `Clc1ccc(/C=N/Nc2nc3ccccc3s2)c(Cl)c1`, the growth in experiment [1] is 97.9%; in experiment [2], 91%; in experiment [3], 79.6%; in experiment [5], 114%; in experiment [6], 85.4%; in [7] it was 97.5%. Besides, the growth in [8] is 100%; in [9] it was 93.5%; in experiment [10], 121%; in experiment [20] it was 85%; in experiment [11] it was 84.1%; in [18], 84.3%. Moreover, the growth was 103% in experiment [19]; 76.3% in [12]; 79.5% in [13]; 98.4% in [14]; 103% in experiment [15]; 84.7% in [16]. Also, the growth in [17] is 114%.

For `C[n+]1cccc(NC(=O)c2ccc3ccc4ccc(C(=O)Nc5ccc[n+](C)c5)nc4c3n2)c1`, the growth is 9.79% (active) in experiment [1]; 35.8% in [2]; 81.4% in experiment [3]; 33.2% in experiment [4]; 33% in experiment [5]; 53.3% in experiment [6]. For the same compound, the growth in experiment [7] is 5.59% (active); in experiment [8] it was 37.7%; in [9] it was 94.4%; in [10], 53.6%; in experiment [11] it was 34.2%; in experiment [18], 12.8%. Besides, the growth in experiment [19] is 14.3%; in [12], 13%; in experiment [14], 1.98% (active); in experiment [15] it was -54.4% (active); in [16] it was 64.5%; in experiment [17], 31.2%.

On to `CCOC(=O)c1cc(C(=O)c2ccc(OC)c(OC)c2)n2ccc(-c3ccccn3)cc12`, for which the growth in experiment [1] was 65.1%; in experiment [2], 107%; in experiment [3], 49.6%; in experiment [4] it was 58.1%; in experiment [5] it was 63.9%; in [6], 25.3%. Further, the growth in [7] was 69.1%; in experiment [8] it was 29.6%; in experiment [9], 76.3%; in [10], 101%; in [11], 76.4%; in experiment [19], 67.8%. The growth in experiment [12] is 21.7%; in experiment [13] it was 87%; in experiment [14] it was 37.1%; in experiment [15], 83.5%; in [16] it was 84.7%; in [17], 71%.

Consider `O=C(CCNCc1ccccc1)c1ccccc1`, for which the growth was 105% in [1]; 108% in experiment [2]; 104% in [3]; 121% in [4]; 116% in experiment [5]; 108% in experiment [6]. The growth in [7] is 90%; in experiment [8] it was 98.1%; in experiment [9] it was 102%; in experiment [10] it was 105%; in [11] it was 106%; in [18], 109%. The growth is 114% in [19]; 101% in experiment [12]; 106% in experiment [13]; 99% in experiment [14]; 97.5% in [15]; 105% in experiment [16]. Besides, the growth in [17] is 113%.
